A selection: hits, their analogues and other compounds. The true share with any hit is near 19%.
DT40 TDP1 CPT: growth inhibition of DT40 Tdp1-/-;hTDP1 cells with camptothecin (screen for TDP1 inhibitors) | chicken DT40 Tdp1-/-;hTDP1 cells + 20 nM CPT, ATP luminescence, 48 h | Potency, µM (series often up to 46.2 µM), usual class: inhibitors | 420,000 compounds, 12% hits | AID 686979; further: nearly all actives have a fitted effect of over 55% in size
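Chicken DT40 Tdp1-/- cells stably complemented with human TDP1 were seeded at 400 cells/well in medium containing 20 nM camptothecin, exposed to pin-transferred compounds, and grown at 37 °C for at least 48 hr. Viability was read as ATP luminescence.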
TDP1 cell noCPT: qHTS for Inhibitors of human tyrosyl-DNA phosphodiesterase 1 (TDP1): qHTS in cells in absence of CPT | DT40 Tdp1-/- hTDP1 cells, no CPT, ATP luminescence, 48 h | Potency, µM (highest dose often 46.2 µM), hits mostly inhibitors | 420,000 compounds, 15% hits; further: nearly all actives have a fitted effect of over 55% in size
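Growth kinetics read by CellTiter-Glo luminescence after ≥48 hr at 37 °C. Cells: DT40 Tdp1-/- stably carrying human TDP1, 400 per well, compound exposure in the absence of CPT (DMSO vehicle).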
SW480 rerep: inducers of DNA re-replication in SW480 colon cancer cells; Potency, µM (highest dose often 46.1 µM), most hits filed as activators; AID 624297; SW480 DNA re-replication, Hoechst DNA content imaging, 48 h; 340,000 compounds, 1.8% hits; further: nearly all actives have a fitted effect of over 55% in size
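Image-based DNA-content assay: after two days of treatment, nuclei were labelled with the DNA dye Hoechst and imaged, and hits were compounds raising the count of nuclei showing high fluorescence intensity.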
MCF10A rerep: induces DNA re-replication in MCF 10a normal breast cells. 350,000 compounds, 2.9% hits. AID 624296. MCF 10A DNA re-replication, Hoechst nuclear intensity, 48 h. Potency, µM (series often up to 46.1 µM), actives largely listed as activators; further: nearly all actives have a fitted effect of over 50% in size
IL1B secr inh: inhibitors of inflammasome signaling (IL-1 beta secretion); THP-1 LPS/ATP IL-1B secretion, AlphaLISA, 16 h; hits give low values; activity change, % at 57.5 µM; 360,000 compounds, 4.7% hits; AID 743279; in the data active means activity change below about -50%; inconclusive means mostly about -30% to -49%
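THP-1 cells pretreated 1 hr with compounds (up to 57.5 uM final), then stimulated with LPS (250 ng/mL final) plus ATP (1.25 mM final); secreted IL-1B measured by AlphaLISA after 16 hr, decreased signal indicating inhibition.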
Chronic BCR inh: chronic active BCR signaling inhibition | ABC-DLBCL IkBa-CBG/CBR reporter, luminescence ratio, 4 h | Potency, µM (highest dose often 46.1 µM), most hits filed as inhibitors | 340,000 compounds, 0.05% hits; active means well fitted inhibition curve with a large enough effect in the signal ratio, with a control signal flat, not every such curve was filed as active; inconclusive means small, poorly fitted or top-dose-only effect, or effect the other way, or a change in a side signal; the % refers to the signal ratio
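Concentration-response series (up to 46 uM) were applied to TMD8 dual-reporter cells for 4 h at 37C with doxycycline. Green/red ratio, after filter-overlap correction, defined %Activity; red signal alone was normalised to basal cells and zero luminescence.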
Numbers stand for hits; – = inactive; ? = inconclusive; · = no result shown; [ ] = remark or other dose. Unless noted, the call rests on the fitted dose curve; in most records, active means well fitted curve in the direction sought with a large enough effect; inconclusive means small, poorly fitted or top-dose-only effect, or another doubt; inactive means no such curve, though single readings can be large; an effect the other way counts as inactive or inconclusive.

SMILES	DT40 TDP1 CPT	TDP1 cell noCPT	SW480 rerep	MCF10A rerep	IL1B secr inh	Chronic BCR inh
COCCN1C[C@@H](CO)O[C@@H](n2cnc3c(NCc4ccncc4)ncnc32)C1	?	–	·	·	–	·
CC(C)Cc1nc2cc(NS(=O)(=O)N(C)C)cc(C(=O)N3CCOCC3)c2n1C	–[9.04 µM]	–	·	·	·	·
COCCn1c(SCC(=O)NC(=O)Cc2ccccc2)nc2ccccc2c1=O	–	–	–	–	–	–
Cc1ccc2c(C)c(C(=O)NCCc3ccco3)oc2c1C	–	–	–	–	–	–
O=C(CN1CCN(c2ccc(F)cc2)CC1)N1CCC(Cc2ccccc2)CC1	?	?	8.2µM	8.2µM	-52	–
CC(C)NS(=O)(=O)c1ccc(NC(=O)C(C)OC(=O)CCC2CCCC2)cc1 (stereo not given)	–	–	?	–	–	–
CCN1CCc2c(sc(-n3cccc3)c2C(C)NC(=O)Nc2ccccc2C)C1 (stereo not given)	?	23µM	·	·	·	·
O=C(Nc1ccc(OCC(=O)N2CCN(S(=O)(=O)c3ccccc3)CC2)cc1)c1ccco1	–	–	–	–	?	–
CC[C@]12c3[nH]c4cc(-c5ccco5)ccc4c3CCN1C(=O)[C@@H](CC(=O)NCc1cccc(C(F)(F)F)c1)C[C@@H]2C(=O)N1CCN(C(=O)c2ccco2)CC1	8.2µM	8.2µM	–[9.22 µM]	–	-51.4	?
Cc1ccc(NC(=O)[C@@H]2O[C@H](CO)[C@H](O)[C@H](O)[C@H]2O)cc1C(F)(F)F	–	–	·	·	–	·
CNC(=O)[C@H](Cc1c[nH]c2ccccc12)NC(=O)[C@@H](CC(=O)NO)CC(C)C	22µM	31µM	–	–	·	·
CNc1cncc(-c2cc(C)c(O)c(C)c2)n1	4.11µM	6.51µM	·	·	–	·
COc1ccc(N2CCN(C3CCCN(C(=O)C4=C(C)OCCO4)C3)CC2)cc1 (stereo not given)	–	–	–	–	–	?
COc1ccccc1CNC(=O)[C@@H](NC(=O)C1CCN(C(=O)[C@@H]2CCCN2)CC1)C(C)C	–	–	?	?	–	–
Cc1ccc(C)c(N2CCN(S(=O)(=O)CC34CCC(CC3=O)C4(C)C)CC2)c1 (stereo not given)	?	–	–	–	–	?
COC(=O)C12CC3CC(C1)CC(n1cnc(Cl)n1)(C3)C2	?	–	–	–	–	–
COc1ccccc1NC(=O)c1sc2nc3c(c(C(F)(F)F)c2c1N)CN(C(C)=O)CC3	?	–	·	·	·	·
Cc1cc(N2CCN(C)CC2)nc2ccc(NC(=O)c3ccc4c(c3)OCO4)cc12	–	–	–	?	-54	?
Cc1ccc(S(=O)(=O)NC(=O)C2(C)CCN2C(=O)Cc2cccs2)cc1 (stereo not given)	–	–	·	·	–	·
Cn1c(OCC2CCCO2)nc2cc(-c3ccccc3)sc2c1=O (stereo not given)	23.1µM	?	·	·	–	·
CCCC(=O)OC[C@@H](OC(=O)CCC)[C@@H](OC(=O)CCC)[C@H](Cn1c2nc(=O)[nH]c(=O)c-2nc2cc(C)c(C)cc21)OC(=O)CCC	6.68µM	5.96µM	?	–	·	·
Cc1ccccc1NC(=O)c1nnn(-c2ccc3c(c2)OCCO3)c1N	–	?	–	–	-64.8	?
CCn1c(C(=O)NCCc2ccc(OC)c(OC)c2)cc2sc(Cl)cc21	18µM	12µM	·	·	·	·
Cc1cccc(C(=O)NC2CCN(CC(=O)Nc3ccccc3Cl)CC2)c1	–	–	–	–	–	–
COc1ccc(N2CC(C(=O)Nc3cccnc3)CC2=O)cc1 (stereo not given)	–	–	–	–	–	–
CCCn1c(=O)n(C)c(=O)c2c(SCc3cc(C(C)=O)ccc3OCC)nc(C3CC3)nc21	20.6µM	25.9µM	–	–	–	·
